Structures can show the parent of a compound that is named as a salt.
Each molecule was assayed on Neuro-2a (assay: neurite formation score, plate-normalized to DMSO control mean 5.04 (score (0-8 scale)); higher = more or longer neurites). Conditions: 1 µM.
Method: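 Neuro-2a mouse neuroblastoma cells in PLL-coated 96-well plates were pre-treated for 1 h in DMEM(+) with each kinase inhibitor at 1 µM, then switched to serum-free DMEM(-) with inhibitor to induce neurite outgrowth and fixed about 2-3 h later. Three blinded observers scored neurite formation from 0 (no neurites) to 8 (long neurites on almost all cells).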
Molecule `CS(=O)(=O)N1CCN(Cc2cc3nc(-c4cccc5[nH]ncc45)nc(N4CCOCC4)c3s2)CC1` [GDC-0941 dimethanesulfonate] has a neurite formation score of 2.8.
Molecule `S=C(NCc1ccc2c(c1)OCO2)N1CCN(c2ncnc3c2oc2ccccc23)CC1` [Amuvatinib (MP-470, HPK 56)] has a neurite formation score of 4.69.
Molecule `O=C(Nc1cccc(Cl)c1)Nc1ncc(CCNc2ncnc3ccsc23)s1` [SNS-314 Mesylate] has a neurite formation score of 4.69.
In the case of `O=C(O)c1ccc(-c2c[nH]c3ncc(-c4ccccc4)cc23)cc1C1CCCC1`, the neurite formation score was 5.29.
In the case of `Cn1cnc(-c2cc3nccc(Oc4ccc(NC(=S)NC(=O)Cc5ccccc5)cc4F)c3s2)c1`, the neurite formation score was 3.69.
With `CCN(CC)CCCC(C)Nc1nc(C)cc(Nc2ccc3nc(C)cc(N)c3c2)n1` (stereo not given) the neurite formation score was 4.91.
`CCN1CCN(c2ccc(Nc3cc(N(C)C(=O)Nc4c(Cl)c(OC)cc(OC)c4Cl)ncn3)cc2)CC1` showed a neurite formation score of 3.8.
Work on `C[C@]1(O)C[C@@H](c2nc(-c3ccc4ccc(-c5ccccc5)nc4c3)c3c(N)nccn32)C1` [Linsitinib] yielded a neurite formation score of 4.9.
`CCS(=O)(=O)N1CC(CC#N)(n2cc(-c3ncnc4[nH]ccc34)cn2)C1` was tested, and the neurite formation score was 4.02.
`Cc1nc(-c2cn3c(n2)-c2ccc(-c4cnn(C(C)(C)C(N)=O)c4)cc2OCC3)n(C(C)C)n1` was tested, and the neurite formation score was 5.29.
`CNC(=O)c1ccc(-c2cnc3ncc(Cc4ccc5ncccc5c4)n3n2)cc1F` showed a neurite formation score of 5.14.
For `CN(C)C/C=C/C(=O)Nc1cc2c(Nc3ccc(F)c(Cl)c3)ncnc2cc1O[C@H]1CCOC1` [Afatinib (BIBW2992)], the neurite formation score was 3.57.
Work on `N#Cc1cccc(-c2c[nH]c3ncnc(N4CCOCC4)c23)c1` yielded a neurite formation score of 5.21.
In the case of `COCCOc1ccc2c(c1)ncn2-c1ccc2cccc(N3CCC(N)CC3)c2n1`, the neurite formation score was 4.88.
`C[C@H]1[C@H](C)CC[C@]2(C(=O)O)CC[C@]3(C)C(=CC[C@@H]4[C@@]5(C)C[C@@H](O)[C@H](O)[C@@](C)(CO)[C@@H]5CC[C@]43C)[C@H]12` [Asiatic acid] was tested, and the neurite formation score was 4.21.
`COc1cc(N2CCOCC2)ccc1Nc1ncc(F)c(Nc2ccccc2NS(C)(=O)=O)n1` gave a neurite formation score of 4.54.
In the case of `C#Cc1cccc(Nc2ncnc3cc(OCCOC)c(OCCOC)cc23)c1` [Erlotinib Hydrochloride], the neurite formation score was 4.57.
`O=[N+]([O-])c1ccc(-c2nc(-c3ccc(F)cc3)c(-c3ccncc3)[nH]2)cc1` was tested, and the neurite formation score was 3.96.
In the case of `c1cc(-c2cnn3cc(-c4ccc(N5CCNCC5)cc4)cnc23)c2cccnc2c1`, the neurite formation score was 4.88.
For `CN(C)S(=O)(=O)c1ccc2c(c1)/C(=C/c1cc3c([nH]1)CCCC3)C(=O)N2`, the neurite formation score was 4.54.
`CC(C)(C#N)c1ccc(N2C(=O)OCc3cnc4ccc(-c5cnc6ccccc6c5)cc4c32)cc1` showed a neurite formation score of 3.63.
`O=c1c(O)c(-c2ccc(O)c(O)c2)oc2cc(O)cc(O)c12` [Quercetin] was tested, and the neurite formation score was 4.54.
In the case of `COc1cc2ncnc(Oc3cccc(NC(=O)Nc4cc(C(C)(C)C(F)(F)F)on4)c3)c2cc1OC`, the neurite formation score was 5.24.
For `CO[C@H]1C[C@@H]2CC[C@@H](C)[C@@](O)(O2)C(=O)C(=O)N2CCCC[C@H]2C(=O)O[C@H]([C@H](C)C[C@@H]2CC[C@@H](O)[C@H](OC)C2)CC(=O)[C@H](C)/C=C(\C)[C@@H](O)[C@@H](OC)C(=O)[C@H](C)C[C@H](C)/C=C/C=C/C=C/1C` [Rapamycin (Sirolimus)], the neurite formation score was 4.57.
Work on `Cn1cc(C2=C(c3cn(CCCSC(=N)N)c4ccccc34)C(=O)NC2=O)c2ccccc21` [Ro 31-8220 Mesylate] yielded a neurite formation score of 4.54.
`Cc1nc(NC(=O)N2CCC[C@H]2C(N)=O)sc1-c1ccnc(C(C)(C)C(F)(F)F)c1` was tested, and the neurite formation score was 5.24.
With `COc1cc2nccc(Oc3ccc(NC(=O)Nc4ccc(F)cc4F)c(F)c3)c2cc1OC` the neurite formation score was 5.24.
`CC(C)Oc1ccc(-c2cnc3c(-c4ccnc5ccccc45)cnn3c2)cc1` was tested, and the neurite formation score was 4.88.
In the case of `COc1ccc(-c2nc(N3CCOCC3)c3sc(CN(C)c4ncc(C(=O)NO)cn4)cc3n2)cn1`, the neurite formation score was 4.36.
In the case of `CNC(=O)c1cc(Oc2ccc(NC(=O)Nc3ccc(Cl)c(C(F)(F)F)c3)c(F)c2)ccn1` [Regorafenib], the neurite formation score was 5.24.
`Cc1cc(CS(=O)(=O)c2ccccc2)cc(OCc2ccc(CN3CCC[C@@H]3CO)cc2)c1` showed a neurite formation score of 4.69.
Molecule `CC(C)(C)n1nc(-c2ccc(Cl)cc2)c2c(N)ncnc21` has a neurite formation score of 4.24.
With `Oc1ccc2ccccc2c1SSc1c(O)ccc2ccccc12` the neurite formation score was 3.88.
`COc1cc(Nc2ncc(F)c(Nc3ccc4c(n3)N(COP(=O)(O)O)C(=O)C(C)(C)O4)n2)cc(OC)c1OC` [Fostamatinib (R788)] gave a neurite formation score of 4.8.
`COc1ccc(CNc2nc(N(CCO)CCO)nc3c2ncn3C(C)C)cc1` showed a neurite formation score of 5.57.
`Cc1ccc(NC(=O)c2cccc(N(C)C)c2)cc1NC(=O)c1ccc(O)cc1` was tested, and the neurite formation score was 5.63.
`Cc1ccc(-n2nc(C(C)(C)C)cc2NC(=O)Nc2ccc(OCCN3CCOCC3)c3ccccc23)cc1` [BIRB 796 (Doramapimod)] gave a neurite formation score of 4.57.
Molecule `COc1nccc(-c2c(-c3ccc(F)cc3)ncn2C2CCC(O)CC2)n1` (stereo not given) has a neurite formation score of 5.36.
Work on `O=C1NC(=O)[C@@H](c2cn3c4c(cccc24)CCC3)[C@@H]1c1c[nH]c2ccccc12` [Tivantinib (ARQ 197)] yielded a neurite formation score of 0.236.
`O=S(=O)(NCCNC/C=C/c1ccc(Br)cc1)c1cccc2cnccc12` was tested, and the neurite formation score was 4.54.

From the supplement of paper PMC8047044
